DAX1 inh-1 – DAX1 (NR0B1) inhibitors, primary screen, cell-based, HEK293, Gal4-DAX1, luciferase luminescence; Nuclear receptor subfamily 0 group B member 1 (Homo sapiens), P51843; inhibition, % at 6.75 µM; HEK293 Gal4-DAX1 luciferase reporter; hit rate 0.99% among 340,000;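 active = inhibition above the mean over all tested compounds plus 3 SD, cut at about 4.2% in these data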;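 also: inhibition shows as a rise in luminescence from relieved DAX1 repression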
SMARCA2 activ – SMARCA2 (BRM) function activators, primary screen, cell-based, luminescence, high throughput. MG213 cells, MMTV-luciferase reporter, dexamethasone, overnight. activation, % at 9.1 µM. hit rate 1% among 370,000; in the data active = activation above about 7.8%
DAX1 inh-2 – DAX1 (NR0B1) inhibitors on StAR promoter, primary screen, cell-based, luminescence, SF-1 (NR5A1), full-length DAX-1 | HEK293T StAR-luciferase reporter, SF-1/DAX-1 repression relief | inhibition, % at 6.8 µM | hit rate 1.1% among 370,000 | AID 652010, 2013;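 active = inhibition above the mean over all tested compounds plus 3 SD, cut at about 3.6% in these data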;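 also: higher inhibition means more luminescence from relief of DAX-1 repression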
hgDAF12 agonist – H. glycines DAF-12 receptor agonists, primary screen, cell-based, luminescence, HEK293, GAL4 fusion, UAS-luciferase | HEK293 GAL4-hgDAF12 UAS-luciferase reporter, agonist luminescence; normalized to butyrate control | activation, % at 6.8 µM | hit rate 1.8% among 370,000 | AID 687014, 2013;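 active = activation above a cutoff set at the mean of all screened compounds plus 3 SD, cut at about 10% in these data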
ssDAF-12 act – S. stercoralis DAF-12 nuclear receptor activators, primary screen, cell-based, luminescence, HEK293, GRIP1 co-expression, lit1-tk-luc; Nuclear hormone receptor DAF-12 (Strongyloides stercoralis); HEK293 ssDAF-12/GRIP1 lit1-tk-luc reporter; % of 3 µM dafachronic acid response; activation, % at 6.8 µM; hit rate 1% among 370,000;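 active = activation above the mean over all tested compounds plus 3 SD, cut at about 0.9% in these data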
hcDAF12 agonist – H. contortus DAF-12 nuclear receptor activators, primary screen, cell-based, luminescence, HEK293, lit1-tk-luc reporter. HEK293 hcDAF-12 lit1-tk-luc reporter; 0% DMSO, 100% Δ7-dafachronic acid. activation, % at 6.8 µM. hit rate 1.4% among 370,000;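 active = activation above the mean of all tested compounds plus 3 SD, cut at about 5.5% in these data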
hgDAF12 ag – H. glycines DAF-12 receptor agonists, confirmation, cell-based, luminescence, HEK293, GAL4-LBD fusion | shares compounds with hgDAF12 agonist | HEK293 GAL4-hgDAF12 luciferase reporter, agonist mode; percent of butyrate response | activation, % at 6.8 µM | AID 743050, 2013 | hit rate 80% among 3,300;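 active = mean activation over triplicate wells above the hit cutoff derived from the earlier primary screen, cut at about 11% in these data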
LXR ag 2 – LXR agonists, Gal4 luciferase reporter, confirmation, counter-screen for hgDAF-12 agonist project, cell-based, luminescence, HEK293, H. glycines campaign. shares compounds with hgDAF12 agonist. 24 h. activation, % at 6.8 µM. 3,300 tested, under 10 active;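 active = mean activation of the triplicate above a set limit carried over from the primary screen, none filed active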
Target sequence (P55055 whole entry, looked up, the tested form may be a part): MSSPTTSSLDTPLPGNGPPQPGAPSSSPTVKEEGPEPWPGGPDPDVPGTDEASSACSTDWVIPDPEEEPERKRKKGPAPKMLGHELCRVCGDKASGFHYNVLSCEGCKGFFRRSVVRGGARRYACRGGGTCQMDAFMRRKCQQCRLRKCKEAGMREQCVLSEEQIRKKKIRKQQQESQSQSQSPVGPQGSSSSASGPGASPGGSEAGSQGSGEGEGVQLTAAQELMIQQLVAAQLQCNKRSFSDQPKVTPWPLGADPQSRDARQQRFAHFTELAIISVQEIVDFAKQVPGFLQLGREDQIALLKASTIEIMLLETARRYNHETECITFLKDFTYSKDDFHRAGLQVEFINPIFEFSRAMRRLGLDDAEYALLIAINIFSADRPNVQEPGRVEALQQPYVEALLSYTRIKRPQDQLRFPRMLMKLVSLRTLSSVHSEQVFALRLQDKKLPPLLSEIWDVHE
Each line names hits and unclear results; the compound was inactive in the other large screens (follow-up assays come after a bar, where shown). A selection: hits, their analogues and other compounds. The true share with any hit is near 4.8%.

C/C(=N\Nc1nncc2ccccc12)c1cccc(OC(F)F)c1	hgDAF12 agonist 18, hcDAF12 agonist 6.1 | hgDAF12 ag 20 | LXR ag 2 inactive
CC(=O)CC[C@H]1CC[C@]2(CCCN(S(=O)(=O)C3CCCCC3)C2)O1	none (no result: DAX1 inh-1)
C/C(=N/NC(=O)c1ccc(Br)o1)c1ccncc1	DAX1 inh-1 5.7, hgDAF12 agonist 18 | hgDAF12 ag inactive | LXR ag 2 inactive
COc1ccc(/C=C/C(=O)NC(=S)Nc2ccccn2)cc1	none
O=c1sc2ccccc2n1CCOc1ccccc1	hgDAF12 agonist 15, hcDAF12 agonist 5.6 | hgDAF12 ag 12 | LXR ag 2 inactive
C=CCN1C(=S)CC(c2ccccc2)=Nc2ccccc21	hgDAF12 agonist 14 | hgDAF12 ag inactive | LXR ag 2 inactive
CCCC(=O)Nc1nnc(SCC(=O)Nc2ccc3c(c2)OCO3)s1	none
CC(C)N1Cc2nnn(Cc3ccccc3)c2-c2cc(N3CCCC3)ccc2S1(=O)=O	none (no result: DAX1 inh-1)
O=C(Nc1ccccc1)n1ccc2ccc(-c3ccc4cc[nH]c4c3)cc21	none (no result: DAX1 inh-1)
COc1ccc(Nc2nccc(-c3ccc(C#N)cc3)n2)cc1	none
CCc1ccc(C(=O)Nc2nc3ccccc3[nH]2)cc1	none
Cc1nc(-c2ccc(NC(=O)c3ccccc3C)cc2)cs1	hgDAF12 agonist 20.0 | hgDAF12 ag 15.7 | LXR ag 2 inactive
COc1cc(CC(=O)O)c([N+](=O)[O-])cc1OC	none
Cc1ccc(NS(=O)(=O)c2c(C(=O)N3CCOCC3)c(C)n(C)c2C)cc1	none
COc1cccc(C(=O)Nc2ccc(C3CC3(Cl)Cl)cc2)c1 (configuration not stated)	hgDAF12 agonist 18.8, ssDAF-12 act 1.2 | hgDAF12 ag 17.8 | LXR ag 2 inactive
Cc1cc(N2CCC(C)CC2)n2ncc(-c3ccccc3)c2n1	none
CNc1cncc(-c2ccc(CN(C)C)cc2)n1	DAX1 inh-2 4.0, hgDAF12 agonist 16 (no result: DAX1 inh-1) | hgDAF12 ag inactive | LXR ag 2 inactive
Nc1ccccc1SCc1cn2cccnc2n1	hgDAF12 agonist 14 | hgDAF12 ag inactive | LXR ag 2 inactive
COC(=O)C1CN(Cc2cn(CCC3OCCO3)nn2)CCS(=O)(=O)N1Cc1ccc(OC)cc1 (configuration not stated)	none (no result: DAX1 inh-1)
O=C(O)/C=C/c1cn(-c2ccccc2)nc1-c1ccccc1	none
O=C(Nc1ccc(C(F)(F)F)cc1)OC1CCC12CCC(c1ccccc1)CC2 (configuration not stated)	none (no result: DAX1 inh-1)
COc1ccccc1-c1nc2s/c(=C\c3cccs3)c(=O)n2n1	none
O=C(c1cc(COc2cccc(C(F)(F)F)c2)on1)N1CCCC1	none
O=C(CNC(=O)c1ccccc1)OC1CCCCC1	hgDAF12 agonist 16.1 | hgDAF12 ag 18.2 | LXR ag 2 inactive
COC(=O)[C@H]1C[C@@]2(n3ccc4ccccc43)c3ccccc3N[C@H]2N1	none (no result: DAX1 inh-1)
Cc1[nH]c2ccc(C(=O)Nc3ccncc3)cc2c1C	none
CCCCc1ccc2nc(NC(=O)c3cccs3)sc2c1	hgDAF12 agonist 27, ssDAF-12 act 2.5, hcDAF12 agonist 6.1 (no result: DAX1 inh-1, SMARCA2 activ, DAX1 inh-2) | hgDAF12 ag 20 | LXR ag 2 inactive
CCOC(=O)c1cnc(-c2ccccc2)nc1N	DAX1 inh-2 4.5, hgDAF12 agonist 14 | hgDAF12 ag 16 | LXR ag 2 inactive
CCOc1ccc(Oc2c(Cl)c(Br)nn(Cc3cccc4ccccc34)c2=O)cc1	none (no result: DAX1 inh-1)
Cn1c(=O)cc(NCc2ccccc2)[nH]c1=O	none
COc1ccc(/C=C/c2nnc(NC(C)=O)s2)cc1	hgDAF12 agonist 14 | hgDAF12 ag 16 | LXR ag 2 inactive
O=C(Cn1c(=O)c(=O)n(Cc2ccccc2)c2ccc(Cl)cc21)Nc1cccc(F)c1	hgDAF12 agonist 26 | hgDAF12 ag inactive | LXR ag 2 inactive
COc1cc(OC)cc(C(=O)NC(=S)N2CCCCC2c2cccnc2)c1 (configuration not stated)	none
CC(=NNc1ccc([N+](=O)[O-])cn1)c1ccccc1	hgDAF12 agonist 13 | hgDAF12 ag 16 | LXR ag 2 inactive
Clc1ccc(-c2cc3nc(NCc4cccc(Cl)c4)ccn3n2)cc1	DAX1 inh-2 3.9, hgDAF12 agonist 14.4 (no result: DAX1 inh-1) | hgDAF12 ag 16.6 | LXR ag 2 inactive
CCOC(=O)N1CCC(NC(=O)CCCN2C(=O)CSc3ncccc32)CC1	none
CC(c1ccc(Cl)cc1)N(CCN(C)C)c1ccccn1 (configuration not stated)	none (no result: DAX1 inh-1)
COc1ccc(C(=S)Nc2ccc(N(C)C)cc2)cc1	DAX1 inh-2 4.0, hgDAF12 agonist 14.9 | hgDAF12 ag 15.3 | LXR ag 2 inactive
COc1cccc(C(=O)NC(=O)Nc2cc(C)[nH]n2)c1	DAX1 inh-1 8.1, hgDAF12 agonist 14.9 | hgDAF12 ag 14.2 | LXR ag 2 inactive
Cc1cccc(Nc2nc3c(s2)CCCC3)c1	hgDAF12 agonist 18 | hgDAF12 ag 16 | LXR ag 2 inactive
Cc1ccc(NC(=S)NNC(=O)c2nn(C)c(C)c2Cl)cc1	DAX1 inh-1 6.5, hgDAF12 agonist 16 | hgDAF12 ag inactive | LXR ag 2 inactive
O=C(N=C1N=C2C=CC=CN2Cc2ccccc21)c1ccc(S(=O)(=O)N2CCOCC2)cc1	DAX1 inh-2 4.1, hgDAF12 agonist 16 | hgDAF12 ag 12 | LXR ag 2 inactive
CC(C)(C)c1ccc(S(=O)(=O)N2CCC(c3cn4ccccc4n3)CC2)cc1	none (no result: DAX1 inh-1)
CCN(CC)C(=O)CSc1nnc(-c2ccccc2)o1	hgDAF12 agonist 18 | hgDAF12 ag 12 | LXR ag 2 inactive

Source: PubChem BioAssay (The Scripps Research Institute Molecular Screening Center)
